TDP1 cell CPT = DT40-hTDP1 cell growth loss with CPT; 420,000 compounds, 12% hits; Potency, µM (titrated, usually from 46.2 µM), without a hit: at the top dose activity change, negative = growth inhibition, most hits filed as inhibitors; chicken DT40 Tdp1-/-;hTDP1 cells + 20 nM CPT, ATP luminescence, 48 h; note: potency is the fitted concentration of half-maximal effect; nearly all actives have a fitted effect of over 55% in size
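Chicken DT40 Tdp1-/- cells stably complemented with human TDP1 were seeded at 400 cells/well in medium containing 20 nM camptothecin, exposed to pin-transferred compounds, and grown at 37 °C for at least 48 hr. Viability was read as ATP luminescence.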
DT40 TDP1 no CPT = qHTS for Inhibitors of human tyrosyl-DNA phosphodiesterase 1 (TDP1): qHTS in cells in absence of CPT; DT40 Tdp1-/- hTDP1 cells, no CPT, ATP luminescence, 48 h; Potency, µM (series often up to 46.2 µM), without a hit: at the highest dose activity change, negative = growth inhibition, hits mostly inhibitors; 420,000 compounds, 15% hits; note: potency is the fitted concentration of half-maximal effect; nearly all actives have a fitted effect of over 55% in size
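Luminescent ATP content (CellTiter-Glo) served as the growth readout. Knockout chicken DT40 cells expressing human TDP1 were exposed to compounds without camptothecin for a minimum 48 hr at 37 °C.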
HT1080NT lethal = kills 2HG-producing HT-1080-NT fibrosarcoma cells; 360,000 compounds, 1.6% hits; HT-1080-NT fibrosarcoma viability, CellTiter-Glo ATP luminescence, 48 h; AID 686970; Potency, µM (series often up to 46.1 µM), inactives show at the highest dose activity, negative = less viability, actives largely listed as cytotoxic;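 note: NT is the 2HG producing partner of a matched IDH1 knockdown line; potency is the fitted concentration of half-maximal effect; 0% = DMSO-treated cells and -100% = media-only wells without cells; nearly all actives have a fitted effect of over 55% in size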
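Viability of the 2HG-overproducing fibrosarcoma line after 48 hours of compound exposure at 37 degrees C was determined by luminescence with CellTiter-Glo, and concentration-effect curves were then fitted and categorized.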
IL1B secr inh = blocks inflammasome-driven IL-1 beta release; 360,000 compounds, 4.7% hits; THP-1 LPS/ATP IL-1B secretion, AlphaLISA, 16 h; hits give low values; activity change, % at 57.5 µM; AID 743279; in the data active = activity change below about -50%; inconclusive = mostly about -30% to -49%
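Secreted IL-1B measured by AlphaLISA bead assay after 16 h compound exposure of THP-1 cells; compounds (final up to 57.5 uM) added 1 h before LPS (250 ng/mL) and ATP (1.25 mM) stimulation; lower signal means less secretion.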
HT1080 IDH1KD tx = kills HT-1080 cells with IDH1 knockdown; HT-1080 IDH1 knockdown viability, ATP luminescence, 48 h; Potency, µM (highest dose often 46.1 µM), for the others: top-dose activity, negative = toxicity, most hits filed as cytotoxic; 360,000 compounds, 2% hits;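 note: potency is the fitted concentration of half-maximal effect; 0% = DMSO wells and -100% = cell-free medium wells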
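Cytotoxicity counter-line: IDH1KD HT-1080, 48 h, CellTiter-Glo. Curves classed by r2, magnitude and activity.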
* marks the source's active call; other numbers are inactive results; ? = inconclusive; . = no result given; ! = a repeat was not active; [ ] = dose if it differs, or a comment. In the library only some 19% were active in any assay of this set; here they are far more common. Unless noted, calls come from the whole dose curve; as a rule, active = well fitted curve in the direction sought with a large enough effect; inconclusive = small, poorly fitted or top-dose-only effect, or another doubt; inactive = no such curve, though single readings can be large; an effect the other way counts as inactive or inconclusive. Unless noted, % is set by controls: 0 for no effect and ±100 for the full control effect.

SMILES	TDP1 cell CPT	DT40 TDP1 no CPT	HT1080NT lethal	IL1B secr inh	HT1080 IDH1KD tx
COc1ccccc1NS(=O)(=O)c1ccc2oc(N)nc2c1	-4%	-6%	7%	9	-17%
COc1ccc(C(OC(=O)c2cccs2)C(=O)NCC2CCCO2)cc1 (configuration not stated)	3.7µM*	-2%	13%	-59*	5%
Cc1nn(-c2ccccc2)c(N2CCCC2)c1/C=N/n1cnc2scc(-c3ccccc3)c2c1=O	10µM*	13µM*	1%	37	2%
O=C(NCC(c1ccco1)N1CCc2ccccc21)C(=O)Nc1ccc(F)cc1F (configuration not stated)	4.1µM*	3.3µM*	?	1	?
NS(=O)(=O)c1ccc(NC(=O)COC(=O)c2cn(-c3ccccc3)nc2-c2ccc(F)cc2)cc1	?	?	-22%	-2	?
Cc1ccc(Nc2c(-c3ccc(O)cc3)nc3cccc(C)n23)cc1	23µM*	?	.	.	.
COc1ccccc1-c1nnc(NC(=O)CCS(=O)(=O)c2ccc(F)cc2)o1	8.2µM*	9.2µM*	-16%	-24	-18%
O=C1CC(c2nc(-c3ccc(Cl)cc3)no2)CN1c1ccc2c(c1)OCCO2 (configuration not stated)	-28%	-27%	.	.	.
CCOC(=O)CNC(=O)N(C)[C@H]1C[C@H]2c3[nH]c4ccccc4c3CCN2C[C@H]1[C@H](C)O	-30%	-13%	17%	20	12%
Cc1ccnn1CCC(=O)O	0%	25%	?	4	15%
COCCn1c(=O)sc2ccccc2c1=O	21µM*	?	?	65	12%
Cc1ccc(CN2CCC(CNc3ncnc4onc(-c5ccc(Cl)cc5)c34)CC2)cc1	18µM*	16µM*	.	.	.
O=C(C[n+]1cccc(NC(=O)c2ccccc2)c1)c1ccc(NC(=O)c2ccccc2)cc1	23µM*	?	-8%	?	-11%
CC1=C(C(=O)Nc2cc(C(=O)NCCCOC(C)C)ccc2C)SCCO1	22%	-13%	16%	29	24%
O=C(Cn1c(=O)c2cccn2c2ccccc21)Nc1cc(F)ccc1F	?	?	-3%	29	-2%
O=[N+]([O-])c1ccc(N/N=C/C=C/c2ccco2)cc1	?	?	1%	22	3%
CN(/N=C/c1cc(Cl)cc(Cl)c1O)C(=S)NC(C)(C)C	?	16µM*	?	0	-20%
CC(C)(C)n1nnnc1C(c1cccs1)N1CCN(c2ccccc2)CC1 (configuration not stated)	-10%	?	2%	-12	0%
CC(Cc1ccccc1)NC(=O)/C=C/c1ccc([N+](=O)[O-])cc1 (configuration not stated)	26µM*	18µM*	0%	-23	0%
CCCCC[C@H](C)N1C[C@@H](COCc2ccccc2)Oc2cc(N3CCC[C@H]3COC)ccc2S1(=O)=O	?	18µM*	-3%	0	-15%
COc1ccc(S(=O)(=O)N2CCN(c3ccccc3)CC2)cc1OC	9%	?	0%	.	-3%
COc1cc2c(cc1OC)CN(CCC(C)c1ccc(Cl)cc1)CC2 (configuration not stated)	15µM*	16µM*	-38%	-21	15µM*
O=C(Nc1ccc(F)cc1)N1CCN(C/C=C/c2ccccc2)CC1	?	29µM*	-11%	-14	-4%
C=CCC[C@@H](Cc1ccc(F)cc1)C(=O)OC[C@@H](Cc1c[nH]c2ccccc12)NC(=O)[C@H](CC=C)CC(=O)N[C@H](CO)Cc1ccccc1	?	?	21µM*	91	?
CCOC(=O)c1c2n(c3c(NCc4ccccc4)ncnc13)CCCC2	?	21µM*	-21%	-26	-19%
SMILES	TDP1 cell CPT	DT40 TDP1 no CPT	HT1080NT lethal	IL1B secr inh	HT1080 IDH1KD tx
Nc1ncnc(Sc2ncccn2)c1[N+](=O)[O-]	1.2µM*	1.3µM*	-14%	-27	16µM*
COc1ccc(Cn2c(CCC(=O)Nc3cccc(OC)c3)nc3cccnc32)cc1	-17%	-3%	.	.	.
N#Cc1ccc(NC(=O)Nc2ccc(Cl)cc2)cc1	2.9µM*	3.7µM*	15µM*	-110*	?
CCN(CC)c1cc(NCCO)c([N+](=O)[O-])c2nonc12	-14%	-17%	-10%	-8	-10%
Cc1cccn2c(=O)c(C(=O)N3CCN(c4ccccc4)CC3)cnc12	-10%	-16%	.	.	.
Cn1c(=O)cc(SCC(=O)NCc2ccc(F)cc2)c2cc(Cl)ccc21	7.3µM*	13µM*	.	.	.
Cc1cccc(NS(=O)(=O)c2cc(OCC(N)=O)c(C)cc2Cl)c1	-20%	?	-4%	33	-3%
COc1ccc(S(=O)(=O)N2CCN(C(=O)c3ccccc3Cc3ccccc3)CC2)cc1OC	?	23µM*	11%	32	6%
COc1ccc(-c2cccc(C(=O)Nc3ccc(OC)c(OC)c3)c2)cc1	-18%	-20%	?	19	?
Cc1ccccc1NC(=S)N(Cc1ccccc1)Cc1cccs1	-21%	2%	4%	50	0%
COc1ccccc1C(=O)NCC(=O)N=Nc1c(O)n(C(C)C)c2ccccc12	?	18µM*	-3%	-7	4%
O=C(NC1CCN(Cc2ccccc2)C1)c1cnn(-c2ncc3c(n2)-c2ccccc2CC3)c1C1CC1 (configuration not stated)	7%[9.04 µM]	-17%	.	.	.
CCC(=O)c1cc(F)ccc1OCC(=O)N1CCN(c2ccc(F)cc2)CC1	18µM*	21µM*	-27%	5	-9%
O=C(COC(=O)c1ccc(F)cc1F)Nc1ccc2[nH]c(=O)[nH]c2c1	-20%	-19%	1%	?	-2%
CCCCCC(=O)N1C[C@H](O)[C@@H](n2cc(C3CC3)nn2)C[C@@H]1c1ccc(OC)cc1	-24%	?	-10%	-23	-2%
COC(=O)c1cc(OC)c(OC)cc1NC(=O)C1CCC(=O)N1S(=O)(=O)c1ccc(C)cc1 (configuration not stated)	21µM*	18µM*	-1%	11	1%
